# Screening results (PubChem BioAssay)
# Only a selection was taken, and hits are over-represented in it overall.
# Artemis endo inh – inhibitors of human Artemis endonuclease activity | recombinant Artemis, quenched FAM hairpin cleavage fluorescence | inhibition, % at 10 µM | 30,000 compounds, 0.78% hits | AID 686954;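 active means at 10 µM dose, at least 30% inhibition, measured as corrected fluorescence normalized to stimulator and neutral control wells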
# The depositor's hits bear a star.
SMILES,Artemis endo inh
Cc1cc(NC(=O)COC(=O)c2c(C)nn(Cc3ccccc3Cl)c2C)no1,88.5*
CCCCOP(=O)(CN1CCOCC1)OCCCC,-5.8
O=C(COC(=O)Cc1ccccc1)Nc1ncc(Cl)cc1Cl,-12.5
N=C(N)c1c(O)n(C2CCCCC2)c(=O)n(C2CCCCC2)c1=O,4.7
CCC1(CCc2ccncc2)C(=O)NC(=O)NC1=O,1.9
